Experimental findings from the supplement of paper PMC9446081 are described below.

In all, about 39,000 compounds went through this assay and about 220 (0.56%) showed activity. Only a selection was taken, and actives are over-represented in it overall. Unmarked numbers belong to inactive results.
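Further: Wild-type cells incubated without shaking, value is the mean of two biological replicates.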

The test system of this assay is Escherichia coli K-12 BW25113. Nature of the assay: relative growth (OD600 normalised to plate interquartile mean) (fraction); higher = less growth inhibition, active = 0.2 or less. The conditions noted are these: 50 µM; LB; incubation time: overnight (16-24 h).
Consider `CCC(=O)Nc1ccc2c(c1)C(=O)N(C)C[C@H](OC)[C@H](C)CN(C(=O)CN1CCOCC1)[C@H](C)CO2`, for which the relative growth was 0.974.

In the case of `COCCOC(=O)N1C(=O)[C@@]2(c3cc(C#Cc4ccc(OC)cc4)ccc31)[C@H](C(=O)N1CCN(c3ncccn3)CC1)[C@H]1C(=O)O[C@H](c3ccccc3)[C@H](c3ccccc3)N1[C@@H]2c1ccccc1OCCO`, the relative growth is 1.07. In the case of `COc1ccc(S(=O)(=O)N(C)C[C@@H]2OCCCC[C@@H](C)Oc3ccc(NC(=O)CCC(F)(F)F)cc3C(=O)N([C@H](C)CO)C[C@@H]2C)cc1` it was 1.01; in that of `C[C@@H]1CN([C@@H](C)CO)C(=O)c2cccc(NC(=O)C3CCOCC3)c2O[C@@H]1CN(C)C(=O)Nc1ccc2c(c1)OCO2`, 1.01; in that of `C[C@@H]1CN([C@@H](C)CO)C(=O)c2cccc(NC(=O)Nc3ccc(F)cc3)c2O[C@H]1CN(C)S(=O)(=O)c1cn(C)cn1`, 0.984. Next, `C[C@H](CO)N1C[C@H](C)[C@@H](CN(C)C(=O)CN(C)C)Oc2ncc(-c3ccc(C(=O)N(C)C)cc3)cc2C1=O`: 0.975; `Cc1cc(C)n(CCNC(=O)[C@H]2CCCN(c3cccc4c3C(=O)N(Cc3ccc5c(c3)OCO5)C4=O)C2)n1`: 0.993.

On to `Cc1c(N)nc([C@H](CC(N)=O)NC[C@H](N)C(N)=O)nc1C(=O)N[C@H](C(=O)N[C@H](C)[C@@H](O)[C@H](C)C(=O)N[C@H](C(=O)NCCc1nc(-c2nc(C(=O)NCCCNCCCCN)cs2)cs1)[C@@H](C)O)[C@@H](O[C@@H]1O[C@@H](CO)[C@@H](O)[C@H](O)[C@@H]1O[C@@H]1O[C@H](CO)[C@@H](O)[C@H](OC(N)=O)[C@@H]1O)c1c[nH]cn1`, for which the relative growth is 0.0715 (active). Next, `CO/N=C(\C(=O)N[C@@H]1C(=O)N2C(C(=O)O)=C(C[N+]3(C)CCCC3)CS[C@H]12)c1csc(N)n1`: 0.0339 (active). For the molecule `Cc1noc(C)c1S(=O)(=O)Nc1ccc2c(c1)C(=O)N([C@@H](C)CO)C[C@H](C)[C@H](CN(C)CC1CC1)O2`, the relative growth is 0.999. In the case of `CC(=O)N[C@H](C)c1cn(C)nc1C` it was 1.03. In the case of `COc1cccc(OCc2ccc(Cn3nc(NC(=O)NCc4ccccc4OC)c4ccccc43)cc2)c1` it was 1.03. As for `Cc1cn([C@H]2C[C@@H](NC(=O)C(C)(C)C)[C@@H](CO)O2)c(=O)[nH]c1=O`, the relative growth was 1.02. Consider `C[C@@H]1CN([C@H](C)CO)S(=O)(=O)c2ccc(C#CC3(O)CCCC3)cc2O[C@H]1CN(C)C(=O)Nc1cccc(F)c1`, for which the relative growth is 1.

`C=CC1=C(C(=O)O)N2C(=O)C(NC(=O)C(=NOCC(=O)O)c3csc(N)n3)C2SC1` (stereo not drawn): the relative growth was 1.01.

As to `Cc1noc(C)c1NC(=O)Nc1ccc2c(c1)C(=O)N([C@@H](C)CO)C[C@@H](C)[C@@H](CN(C)S(=O)(=O)c1ccccc1)OCCCC[C@H](C)O2`, the relative growth is 0.998. In the case of `NC[C@H]1OB(O)c2c(OCCCO)cccc21` it was 0.04 (active); in that of `O=C(O)[C@H]1O[C@@H](Oc2c(-c3ccc(O)cc3)oc3cc(O)cc(O)c3c2=O)[C@H](O)[C@@H](O)[C@@H]1O`, 1.01.

`CC1CN(c2c(F)c(N)c3c(=O)c(C(=O)O)cn(C4CC4)c3c2F)CC(C)N1` (stereo not drawn): the relative growth was 0.0495 (active). Next, `C[C@H]1CN([C@@H](C)CO)C(=O)c2cc(NC(=O)CCN3CCOCC3)ccc2O[C@H]1CN(C)C(=O)NC1CCCCC1`: 0.98; `C[C@H]1CN([C@@H](C)CO)C(=O)c2cccc(NS(=O)(=O)c3cccs3)c2O[C@@H]1CN(C)S(=O)(=O)c1ccc(F)cc1`: 1.02. For `C[C@H](CO)N1C[C@H](C)[C@H](CN(C)Cc2ccc(C(=O)O)cc2)Oc2ccc(NC(=O)CCCN(C)C)cc2C1=O`, the relative growth is 1.01. In the case of `CC(C)NC(=O)N(C)C[C@@H]1Oc2c(NS(=O)(=O)c3ccc(Cl)cc3)cccc2C(=O)N([C@@H](C)CO)C[C@@H]1C`, the relative growth was 1.09. Next, `COc1c(N2CCNC(C)C2)c(F)cc2c(=O)c(C(=O)O)cn(C3CC3)c12` (stereo not drawn): 0.0431 (active); `Cn1cc(-c2[nH]c3cc(NC(=O)[C@H](N)C4CCCCC4)cc4c3c2C=NNC4=O)cn1`: 0.161 (active); `NCCCC[C@H](NC(=O)[C@@H](NC(=O)[C@H](Cc1c[nH]c2ccccc12)NC(=O)[C@H](CCCCN)NC(=O)[C@H](CCCCN)NC(=O)[C@H](Cc1c[nH]c2ccccc12)NC(=O)[C@H](Cc1c[nH]c2ccccc12)NC(=O)[C@H](CCCCN)NC(=O)[C@@H](N)CCCCN)C(c1ccccc1)c1ccccc1)C(N)=O`: 0.149 (active). `CN(C)C1C(O)=C(C(N)=O)C(=O)C2(O)C(O)=C3C(=O)c4c(O)cccc4C(C)(O)C3C(O)C12.Cl` (stereo not drawn): the relative growth was 0.0578 (active). Next, `COc1ccc(NC(=O)Nc2ccc3c(c2)C(=O)N([C@@H](C)CO)C[C@H](C)[C@H](CN(C)C(=O)Nc2ccc(OC)cc2)OCCCC[C@H](C)O3)cc1`: 0.996. In the case of `CC(C)NC(=O)N(C)C[C@@H]1Oc2ccc(NC(=O)Cc3ccccc3)cc2CC(=O)N([C@H](C)CO)C[C@H]1C` it was 0.977. In the case of `C[C@@H]1CN([C@H](C)CO)C(=O)c2ccccc2-c2ccccc2CO[C@@H]1CN(C)C(=O)Nc1cccc(F)c1` it was 1.01. `NCCn1cccn1`: the relative growth is 1.01. For `COc1ccc(CN(C)C[C@@H]2Oc3c(NC(=O)Nc4ccc(C(F)(F)F)cc4)cccc3C(=O)N([C@@H](C)CO)C[C@H]2C)cc1`, the relative growth is 0.818. For the molecule `C[C@@H]1CN([C@@H](C)CO)C(=O)c2cc(NS(=O)(=O)c3ccc(Cl)cc3)ccc2O[C@@H](C)CCCCO[C@H]1CN(C)Cc1ccncc1`, the relative growth is 1.01. In the case of `C[C@@H]1CCCCO[C@H](CN(C)C(=O)c2ccccc2)[C@@H](C)CN([C@@H](C)CO)C(=O)c2cc(NS(=O)(=O)c3ccccc3)ccc2O1` it was 0.956. Regarding `C[C@@H]1CN([C@@H](C)CO)C(=O)c2cc(-c3cccc(C(=O)N(C)C)c3)cnc2O[C@H]1CN(C)C(=O)Cc1ccccn1`, the relative growth is 0.986. Next, `C[C@@H]1CCCCO[C@@H](CN(C)S(=O)(=O)c2ccccc2)[C@@H](C)CN([C@H](C)CO)C(=O)c2cc(NC(=O)C3CCCCC3)ccc2O1`: 1.01.

With `Cl.O=C(O)c1cn(-c2ccc(F)cc2)c2cc(N3CCNCC3)c(F)cc2c1=O`, the relative growth is 0.0456 (active). In the case of `C/C=C\C1=C(C(=O)O)N2C(=O)[C@H](NC(=O)[C@@H](N)c3ccc(O)cc3)[C@@H]2SC1` it was 0.912; in that of `CC(Cc1cccc(C(F)(F)F)c1)NCCOC(=O)c1ccccc1.Cl` (stereo not drawn), 0.815. In the case of `CN(C)C1C(O)=C(C(N)=O)C(=O)C2(O)C(O)=C3C(=O)c4c(O)cccc4C(C)(O)C3CC12.Cl` (stereo not drawn) it was 0.056 (active); in that of `Nc1cc[nH]c(=O)n1`, 0.997; in that of `Cc1noc(C)c1S(=O)(=O)N(C)C[C@@H]1OCCCC[C@H](C)Oc2ccc(NC(=O)Nc3ccc(F)cc3)cc2C(=O)N([C@H](C)CO)C[C@@H]1C`, 1.

For `CC1COc2c(C3(N)CC3)c(F)cc3c(=O)c(C(=O)O)cn1c23.CS(=O)(=O)O` (stereo not drawn), the relative growth was 0.0476 (active). In the case of `COCC#Cc1ccc2c(c1)O[C@H](CN(C)C(=O)C1CCCCC1)[C@H](C)CN([C@H](C)CO)S2(=O)=O`, the relative growth is 0.988. Take `COC1=C(N)C(=O)c2nc(-c3nc(C(=O)O)c(C)c(-c4ccc(OC)c(OC)c4O)c3N)ccc2C1=O`: the relative growth was 0.038 (active). For `C[C@@H]1CN([C@@H](C)CO)C(=O)Cc2cc(NC(=O)Nc3ccc(C(F)(F)F)cc3)ccc2O[C@@H]1CN(C)Cc1ccc(C(=O)Nc2ccccc2N)cc1`, the relative growth was 1. In the case of `CN1CCN(c2c(F)cc3c(=O)c(C(=O)O)cn4c3c2SCC4)CC1` it was 0.0436 (active). As to `CCN1CCN(CC(=O)Nc2ccc(-c3cccc4c(=O)cc(N5CCOCC5)oc34)c3sc4ccccc4c23)CC1`, the relative growth is 0.981. As for `C[C@H](NC(=O)C[C@@H]1C=C[C@H](NC(=O)CN2CCOCC2)[C@H](CO)O1)c1ccccc1`, the relative growth is 1.02.

Turning to `O=c1[nH]c(=O)n(C2CC(O)C(CO)O2)cc1F` (stereo not drawn), the relative growth was 0.0526 (active).

In the case of `C[C@H]1CCCCO[C@@H](CN(C)Cc2ccc(C(=O)Nc3ccccc3N)cc2)[C@@H](C)CN([C@@H](C)CO)C(=O)c2cc(N(C)C)ccc2O1`, the relative growth is 0.998. Next, `Clc1nc(-c2ccccn2)nc2scc(-c3ccccc3)c12`: 0.979; `Cc1ccc(S(=O)(=O)N(C)C[C@H]2Oc3c(NC(=O)NC(C)C)cccc3C(=O)N([C@@H](C)CO)C[C@H]2C)cc1`: 0.992. With `CC1=C(/C=C/C(C)=C/C=C/C(C)=C/C(=O)O)C(C)(C)CCC1`, the relative growth is 0.987.

Regarding `COc1ccc(S(=O)(=O)Nc2ccc3c(c2)C(=O)N([C@H](C)CO)C[C@@H](C)[C@@H](CN(C)C(=O)Nc2c(C)noc2C)O3)cc1`, the relative growth is 1.

In the case of `CON=C(C(=O)NC1C(=O)N2C(C(=O)OC(C)OC(C)=O)=C(COC(N)=O)CSC12)c1ccco1` (stereo not drawn), the relative growth is 0.881. As for `C[C@@H]1CCCCO[C@H](CN(C)S(=O)(=O)c2ccc(Cl)cc2)[C@H](C)CN([C@@H](C)CO)C(=O)c2cc(NC(=O)c3ccncc3)ccc2O1`, the relative growth was 0.997. Next, `Cc1noc(C)c1NC(=O)Nc1ccc2c(c1)C(=O)N([C@@H](C)CO)C[C@@H](C)[C@@H](CN(C)C(=O)c1ccccc1)OCCCC[C@@H](C)O2`: 0.977. Next, `CN(C)CCCNC(=O)C[C@@H]1CC[C@@H]2[C@@H](COc3ccc(NC(=O)c4cccc(F)c4)cc3C(=O)N2C)O1`: 0.965.

As for `Cc1noc(C)c1NC(=O)Nc1ccc2c(c1)C(=O)N([C@@H](C)CO)C[C@@H](C)[C@H](CN(C)Cc1ccncc1)OCCCC[C@H](C)O2`, the relative growth is 0.993. As to `Cc1ccc(S(=O)(=O)Nc2ccc3c(c2)C(=O)N([C@H](C)CO)C[C@@H](C)[C@@H](CN(C)C(=O)c2ccccc2)OCCCC[C@H](C)O3)cc1`, the relative growth was 1.01. Next, `C[C@@H]1CN([C@@H](C)CO)C(=O)c2cc(-c3ccc(F)cc3)cnc2O[C@@H]1CN(C)C(=O)Cc1ccccn1`: 0.977; `C[C@H]1CN([C@@H](C)CO)C(=O)Cc2cc(NC(=O)Nc3ccc4c(c3)OCO4)ccc2O[C@H]1CN(C)S(=O)(=O)c1cn(C)cn1`: 0.835.
